Compound activity (PubChem BioAssay)
Compounds with a hit are over-represented: about 1.2% of the library has one in this group of screens.
USP10 inh: inhibitors of human USP10 deubiquitinase; Ubiquitin carboxyl-terminal hydrolase 10 (Homo sapiens), Q14694; purified USP10, Ub-rhodamine fluorescence, 60 min; inhibition, % at 20 µM; 47,000 tested, 1.1% active
Target sequence (Q14694 whole entry, looked up): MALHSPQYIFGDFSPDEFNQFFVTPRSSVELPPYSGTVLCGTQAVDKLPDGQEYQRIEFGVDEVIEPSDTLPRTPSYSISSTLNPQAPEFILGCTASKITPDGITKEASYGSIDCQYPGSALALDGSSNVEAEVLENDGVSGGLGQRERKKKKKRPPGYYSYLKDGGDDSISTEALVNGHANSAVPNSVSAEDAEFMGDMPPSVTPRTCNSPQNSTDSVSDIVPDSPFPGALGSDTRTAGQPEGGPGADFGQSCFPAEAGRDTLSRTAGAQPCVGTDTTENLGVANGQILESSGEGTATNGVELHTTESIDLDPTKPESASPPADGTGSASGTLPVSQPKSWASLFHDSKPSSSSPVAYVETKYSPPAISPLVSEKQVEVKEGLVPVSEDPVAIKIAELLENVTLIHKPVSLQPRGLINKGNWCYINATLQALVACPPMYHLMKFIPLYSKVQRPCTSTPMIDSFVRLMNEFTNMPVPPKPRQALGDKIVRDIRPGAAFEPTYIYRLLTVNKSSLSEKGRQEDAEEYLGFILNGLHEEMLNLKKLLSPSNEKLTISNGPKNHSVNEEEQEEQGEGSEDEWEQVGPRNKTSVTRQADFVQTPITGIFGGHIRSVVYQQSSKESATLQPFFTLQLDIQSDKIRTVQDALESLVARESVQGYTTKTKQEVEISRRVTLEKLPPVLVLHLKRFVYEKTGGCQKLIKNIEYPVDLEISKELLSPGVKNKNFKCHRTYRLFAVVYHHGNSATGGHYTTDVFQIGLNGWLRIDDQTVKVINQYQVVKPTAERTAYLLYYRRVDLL
USP7 inh: inhibitors of human USP7 deubiquitinase; Ubiquitin carboxyl-terminal hydrolase 7 (Homo sapiens), Q93009; purified USP7, Ub-rhodamine cleavage fluorescence; inhibition, % at 20 µM; 47,000 tested, 0.3% active; AID 1645854, 2021
UCHL1 inh: inhibitors of human UCHL1 deubiquitinase; Ubiquitin carboxyl-terminal hydrolase isozyme L1 (Homo sapiens), P09936; purified UCHL1, Ub-rhodamine cleavage fluorescence; inhibition, % at 20 µM; 47,000 tested, 0.2% active; AID 1645859, 2021
An asterisk follows results filed as active; . = not tested or not shown. No stated cut-off is given here; in the data, active means inhibition above about 30%; inactive means the rest.

SMILES	USP10 inh	USP7 inh	UCHL1 inh
COc1cc2c(cc1OC)-c1cc(Nc3ccc(Br)cc3)nc(=O)n1CC2	43*	7	-3
CC1=C(Cn2c3cccc(=O)c-3nc3ccccc32)CCC(C)(C)C1	58*	35*	62*
N=C1/C(=C/c2cn(Cc3ccccc3)c3ccccc23)C(=O)N=C2SC(C(F)(F)F)=NN12	43*	10	0
COc1ccc(CNS(=O)(=O)c2ccc3[nH]c(=O)ccc3c2)cc1	0	3	0
COc1ccc(CCNC(=O)Cn2c(=O)n(CCCCC(=O)NCc3ccc4c(c3)OCO4)c(=O)c3ccccc32)cc1OC	19	9	4
COc1ccc(NC(=O)Cn2cc(C(=O)c3ccc(Cl)cc3)c(=O)c3cc(F)ccc32)cc1	53*	25	6
O=C(NC1CCCCCC1)c1cccc(S(=O)(=O)Nc2cc(C(F)(F)F)ccc2Cl)c1	53*	2	6
Cc1ccc(S(=O)(=O)N2CCC(C(=O)Nc3nnc(C)o3)CC2)cc1	1	1	3
Cc1[nH]nc(NC(=O)C2COc3ccccc3O2)c1-c1ccccc1 (stereo unspecified)	26	-141	32*
COc1cccc(CNS(=O)(=O)c2ccc3[nH]c(=O)[nH]c3c2)c1	5	1	4
O=C(Cc1ccc(-n2c(=O)c3ccccc3n(CC(=O)Nc3ccc(F)cc3F)c2=O)cc1)NCc1ccco1	-8	-2	-4
Cc1ccc(C(=O)c2cn(CC(=O)Nc3ccccc3C)c3ccc(C)cc3c2=O)cc1	6	3	-2
COc1ccc(NC(=O)Cn2c(=O)n(CCCC(=O)NC3CCCC3)c(=O)c3cc(Cl)ccc32)cc1	11	2	-1
COc1ccccc1CNC(=O)CCn1c(=O)c2ccccc2n(Cc2ccccc2C#N)c1=O	4	5	1
O=C(c1ccc(Cl)cc1)N1CCCn2c1nc1ccccc12	1	-58	-2
Cc1cc(F)ccc1N1C(=O)CN(S(C)(=O)=O)CC1(C)C(=O)NC1CCCCC1 (stereo unspecified)	0	-9	-4
O=C(Cn1c(=O)n(Cc2ccccc2)c(=O)c2cc(Cl)ccc21)NCc1ccco1	22	-3	-2
Cc1ccc(NC(=O)CC2C(=O)Nc3nc(-c4ccccc4)nn32)cc1 (stereo unspecified)	5	5	4
C[C@H]1C(=O)N(C)[C@@H]2CCN(C(=O)C3CCCCC3)[C@@H]2C(=O)N1C	6	8	3
COc1ccccc1NS(=O)(=O)c1cc(NC(=O)CC(=O)c2ccc([N+](=O)[O-])cc2)ccc1C	33*	14	9
Cc1ccc(-c2nnc(NC(=O)C3CCCCC3)o2)c(C)c1	14	.	1
COc1ccc(-c2nc3n(n2)C(CC(=O)Nc2cccc4ccccc24)C(=O)N3)cc1 (stereo unspecified)	41*	7	1
COc1ccc(OC)c(C(C(=O)NC2CCCCC2)N(C(=O)c2ccc3c(c2)OCCO3)c2ccc(C)cc2)c1 (stereo unspecified)	8	8	11
CC1(C)Cc2c(sc3nc(Cc4ccccc4)nc(SCC(=O)Nc4ccccc4)c23)CO1	7	6	3
CC1(O)CC(=O)c2c(cc3cc(O)cc(O)c3c2O)C1 (stereo unspecified)	79*	94*	93*
SMILES	USP10 inh	USP7 inh	UCHL1 inh
COc1cccc(CNC(=O)c2ccccc2OCc2ccccc2)c1	18	-18	7
O=c1cc(Cc2ccccc2)nc2c(-c3ccccc3)c(COc3ccccc3)[nH]n12	62*	52*	10
CC(NC(=O)c1ccccc1)c1nc2ccccc2n1CC(=O)NC1CCCCC1 (stereo unspecified)	4	3	2
CN1C(=O)COc2cc(-c3noc(C(=O)NCc4ccccc4)n3)ccc21	0	3	4
CC(=O)c1cccc(NC(=O)COC(=O)c2sc3cc(F)ccc3c2Cl)c1	31*	10	5
CC(OC(=O)c1ccc(NS(=O)(=O)c2ccc3c(c2)OCCO3)cc1)C(=O)Nc1cccc2ccccc12 (stereo unspecified)	8	6	-2
COc1ccc(NS(=O)(=O)c2ccc(C(=O)Nc3cccc(C(C)=O)c3)cc2)cc1	-1	0	3
CC(C)Cn1c(CNC(=O)Cc2ccccc2)nc2ccccc21	1	-5	-1
COc1ccc2c(c1)c(=O)c(C(=O)c1ccc(Cl)cc1)cn2CC(=O)Nc1ccc(Cl)cc1	-2	0	-4
COC(=O)c1ccc2c(=O)n(CCCCCC(=O)NCCc3ccc(S(N)(=O)=O)cc3)c(=O)[nH]c2c1	37*	20	6
COc1cc(O)c2c(c1)C1=CC(=O)C(O)=C[C@]1(C)OC2=O	29	1	9
CCN1CCCC1CN(Cc1cc2cc(OC)ccc2[nH]c1=O)C(=O)Nc1ccccc1Cl (stereo unspecified)	-3	-7	-4
COc1ccc2oc(C(=O)Nc3ccc4ccccc4n3)c(C)c2c1	-3	-1	0
O=C(Nc1sc2c(c1-c1nc3ccccc3[nH]1)CCCC2)C1CC(=O)N(Cc2ccccc2)C1 (stereo unspecified)	-9	6	-4
CC(OC(=O)c1cc(S(=O)(=O)Nc2ccccc2F)ccc1Cl)C(=O)Nc1ccc([N+](=O)[O-])cc1C(F)(F)F (stereo unspecified)	36*	2	6
COc1cc(O)c2c(c1)COC(=O)c1c(O)cc(C)cc1O2	1	1	1
O=C1NC[C@@H](CCC(=O)N2CCCC2)N2C[C@@H](NCc3ccccc3)C[C@@H]12	-2	30*	-2
O=C(O)c1ccc(Cl)c(NC(=O)C2COc3ccccc3O2)c1 (stereo unspecified)	-2	58*	-5
CCOC(=O)Cc1nc2ccccc2n(CC2CC2)c1=O	-8	-10	-6
N#Cc1cn2c(nc1-c1ccc(Cl)cc1)nc1ccccc12	53*	-9	3
Cc1ccc(-n2nc(C)c3nc(CCC(=O)Nc4ccc(OC(F)(F)F)cc4)c(=O)n(C)c32)cc1	12	7	-2
COc1ccc(-c2c(NC(=O)C3COc4ccccc4O3)n[nH]c2C)cc1OC (stereo unspecified)	6	-144	29
CCC(=O)N1c2ccccc2NC2=C(C(=O)CC(c3ccccc3OCc3ccccc3)C2)C1c1ccccc1 (stereo unspecified)	28	14	4
CCOC(=O)c1ccc(NC(=O)Cn2c(=O)n(CC(=O)NCc3ccco3)c(=O)c3ccccc32)cc1	35*	-3	0
Cc1oc2ccc(NS(=O)(=O)c3ccc(F)cc3)cc2c1C(=O)OCc1ccccc1	20	13	7
CCOc1ccccc1NC(=O)Cn1c(=O)n(CCC(=O)NCc2ccc3c(c2)OCO3)c(=O)c2sccc21	69*	29	7
COC(=O)c1ccc2c(=O)n(CCCCCC(=O)N3CCN(c4ccccc4OC)CC3)c(=O)[nH]c2c1	-4	-3	0
